Compound activity from PubChem BioAssay.
ALDH1A1 inh – qHTS Assay for Inhibitors of Aldehyde Dehydrogenase 1 (ALDH1A1). AID 1030, 2008. Aldehyde dehydrogenase 1A1 (Homo sapiens), P00352. Potency, µM (series often up to 75.3 µM), without a hit: at the top dose activity, negative = inhibition, usual class: inhibitors. actives 7.3% (n = 220,000). Purified ALDH1A1, NADH fluorescence, propionaldehyde substrate; active = well fitted inhibition curve with a large enough effect, not every such curve was filed as active; inconclusive = small, poorly fitted or top-dose-only effect, or another doubt; inactive = no such curve, though single readings can be large or run the other way;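 note: plate controls were no enzyme wells and a reference inhibitor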
RORg inh – qHTS for inhibitors of ROR gamma transcriptional activity. actives 5.4% (n = 310,000). Nuclear receptor ROR-gamma (Mus musculus), P51450. AID 2551, 2010. Potency, µM (titrated, usually from 53.6 µM), for the others: top-dose activity change, negative = inhibition, usual class: inhibitors. Drosophila S2 Gal4-RORgamma UAS-luciferase reporter, 20 h; note: nearly all actives have a fitted effect of over 60% in size
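Using a luciferase readout, inhibitors were identified by reduced reporter activity in Drosophila cells coexpressing a copper-inducible Gal4–ROR gamma fusion and UAS-driven Photinus luciferase, incubated 20 hr after 700 uM copper sulfate.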
VP16 counter – VP16 counterscreen qHTS for inhibitors of ROR gamma transcriptional activity | Drosophila S2 Gal4-VP16 UAS-luciferase, luminescence, 20 h | Potency, µM (series often up to 53.6 µM), for the others: at the highest dose activity, negative = inhibition, hits mostly inhibitors | actives 3.5% (n = 310,000) | AID 2546, 2010;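 note: Gal4-VP16 expression switched on by copper sulfate through the metallothionein promoter; nearly all actives have a fitted effect of over 50% in size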
PLK1 PBD block – qHTS for Inhibitors of PLK1-PDB (polo-like kinase 1 - polo-box domain): Primary Screen | Potency, µM, inactives show max response, negative = inhibition, most hits filed as inhibitors | actives 2.8% (n = 360,000) | Serine/threonine-protein kinase PLK1 (Homo sapiens), P53350 | Plk1 PBD binding of FITC phosphopeptide, fluorescence polarization | AID 720504, 2013; note: series mostly up to about 57 µM; nearly all actives have a fitted effect of over 65% in size
Target sequence (P53350 whole entry, looked up, the tested form may be a part): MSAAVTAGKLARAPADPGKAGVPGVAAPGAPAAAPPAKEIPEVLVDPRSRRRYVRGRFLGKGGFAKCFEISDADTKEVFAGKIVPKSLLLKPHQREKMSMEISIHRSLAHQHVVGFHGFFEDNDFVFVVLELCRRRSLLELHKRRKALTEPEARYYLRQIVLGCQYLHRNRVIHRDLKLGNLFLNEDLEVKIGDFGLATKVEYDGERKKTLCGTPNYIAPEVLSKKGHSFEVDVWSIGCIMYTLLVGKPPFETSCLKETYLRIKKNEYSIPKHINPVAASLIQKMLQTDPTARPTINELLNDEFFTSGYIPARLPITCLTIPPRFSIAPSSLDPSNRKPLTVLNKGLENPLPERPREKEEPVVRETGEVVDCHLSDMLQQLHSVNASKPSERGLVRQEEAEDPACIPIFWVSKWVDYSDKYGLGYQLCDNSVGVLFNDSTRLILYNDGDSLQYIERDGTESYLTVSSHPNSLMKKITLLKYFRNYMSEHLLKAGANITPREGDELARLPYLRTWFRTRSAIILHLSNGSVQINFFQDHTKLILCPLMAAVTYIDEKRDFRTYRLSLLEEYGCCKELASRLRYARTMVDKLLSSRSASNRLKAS
Sfp inh – qHTS Assay for Inhibitors of Bacillus subtilis Sfp phosphopantetheinyl transferase (PPTase); Biochemical Sfp PPTase activity, qHTS; Potency, µM, for the others: largest response in the series, negative = inhibition, hits mostly inhibitors; actives 3.5% (n = 310,000); AID 1490, 2009;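 note: the enzyme is Sfp with the accession as filed and its product quenches rhodamine fluorescence; 0% = enzyme reaction without inhibitor and -100% = no enzyme wells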
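Fluorescence-quenching assay with 15 nM Sfp, 5 uM rhodamine-CoA and 12.5 uM BHQ-2-labelled ybbR peptide in pH 7.6 Hepes/MgCl2 buffer. Enzyme was pre-incubated with compound for 15 min at room temperature. Rate was taken from the 30-min fluorescence change (525/598 nm).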
* = called active by the depositor; [ ] = remark or other dose. Compounds with a hit are over-represented: about 12% of the library has one in this group of screens. Unless noted, calls come from the whole dose curve; as a rule, active = well fitted curve in the direction sought with a large enough effect; inconclusive = small, poorly fitted or top-dose-only effect, or another doubt; inactive = no such curve, though single readings can be large; an effect the other way counts as inactive or inconclusive. Unless noted, % is set by controls: 0 for no effect and ±100 for the full control effect; potency is the fitted concentration of half-maximal effect.

How did O=S(=O)(c1ccccc1)N1N=C(c2cccs2)CC1c1ccc(F)cc1 (stereo not given) do in these assays?
ALDH1A1 inh: -8.6%; RORg inh: 33.9%; VP16 counter: -18.5%; PLK1 PBD block: 21.2µM*; Sfp inh: 10.5%

Results for CCS(=O)(=O)CCSc1nc(C)cc(C)c1C#N ?
ALDH1A1 inh: inconclusive; RORg inh: -24.0%; VP16 counter: -1.1%; PLK1 PBD block: -15.5%; Sfp inh: 8.1%

Results for COc1ccc(NC(=S)N2CCN(C/C=C/c3ccccc3)CC2)cc1OC ?
ALDH1A1 inh: -0.8%; RORg inh: 10µM*; VP16 counter: 8.2%; PLK1 PBD block: -2.5%; Sfp inh: 17.1%

What do the screens show for `Cc1cccc(N2C(=O)C(Cl)=C(Nc3c(C)n(C)n(-c4ccccc4)c3=O)C2=O)c1C`?
ALDH1A1 inh: -14.7%; RORg inh: 12.8%; VP16 counter: 3.2%; PLK1 PBD block: -9.4%; Sfp inh: 56.2µM*

What do the screens show for `Cc1cc(C(=O)NCc2ccco2)c2ccccc2n1`?
ALDH1A1 inh: 11.9%; RORg inh: 7.5%; VP16 counter: -11.4%; PLK1 PBD block: -4.6%; Sfp inh: 8.4%

What do the screens show for `CC1(CC(=O)N/N=C/c2ccc(-c3ccc(C(=O)O)cc3)o2)OCCO1`?
ALDH1A1 inh: inconclusive; RORg inh: -4.1%; VP16 counter: 2.6%; PLK1 PBD block: -3.4%; Sfp inh: -20.3%

What do the screens show for `CCCCCCC#Cc1cc(OC)c(OC)cc1C(N1CC(C)c2ccccc21)N1CC(C)c2ccccc21` (stereo not given)?
ALDH1A1 inh: inconclusive; RORg inh: 8.9%[10 µM]; VP16 counter: -10.7%[10 µM]; Sfp inh: -2.4%

How did COCC(=O)Nc1sc2c(c1C(=O)OC)CCCC2 do in these assays?
ALDH1A1 inh: inconclusive; RORg inh: 35.8%; VP16 counter: -13.3%; PLK1 PBD block: 1.8%; Sfp inh: -7.2%

What do the screens show for `O=C(c1ccc(C(F)(F)F)n(Cc2ccc(Cl)cc2)c1=O)N1CCOCC1`?
RORg inh: -4.4%; VP16 counter: 2.9%; PLK1 PBD block: -5.9%; Sfp inh: 13.9%

How did CC(C)(C)c1ccc(C(=O)C2CCCN(C(=O)c3ccccn3)C2)cc1 (stereo not given) do in these assays?
RORg inh: -40.8%; VP16 counter: 14.1µM*; PLK1 PBD block: -4.9%; Sfp inh: -3.7%

How did O=[N+]([O-])c1ccccc1/C=N/n1c(-c2cccnc2)n[nH]c1=S do in these assays?
ALDH1A1 inh: inconclusive; RORg inh: inconclusive; VP16 counter: -5.2%; PLK1 PBD block: -22.7%; Sfp inh: inconclusive

What do the screens show for `Nn1c(SCC(=O)Nc2ccc(N3CCOCC3)cc2)nnc1-c1cccc(F)c1`?
PLK1 PBD block: -7.8%

What do the screens show for `O=C(Cc1ccccc1[N+](=O)[O-])NCc1ccco1`?
ALDH1A1 inh: inconclusive; RORg inh: 7.6%; VP16 counter: -11.4%; PLK1 PBD block: -7.4%; Sfp inh: 50.1µM*

How did CCC1=C2CC[C@H]3C(=O)N(CC)C(=O)[C@H]3[C@H]2[C@@]2(Cc3ccccc3)C(=O)N(CCOC)C(=O)N2C1=O do in these assays?
ALDH1A1 inh: -2.2%; RORg inh: 9.0%; VP16 counter: 14.6%; Sfp inh: 14.6%

What do the screens show for `COC(=O)/C(C#N)=C1/SC=C(C)N1c1ccccc1`?
ALDH1A1 inh: 11.2µM*; RORg inh: 3.5%[0.365 µM]; PLK1 PBD block: -0.6%; Sfp inh: -11.5%

What do the screens show for `COC(=O)c1ccc(/C=N/NC(=O)c2ccc3nc[nH]c3c2)cc1`?
RORg inh: -0.5%; VP16 counter: 0.0%; PLK1 PBD block: -8.1%; Sfp inh: 20.0%

Results for CC(C)(C)c1ccc(C(=O)N2CCNCC2)cc1 ?
ALDH1A1 inh: 9.5%; RORg inh: -23.1%; VP16 counter: -2.4%; PLK1 PBD block: -1.6%; Sfp inh: -13.0%

What do the screens show for `CCOC(=O)c1ccc([N+](=O)[O-])c(CS(=O)(=O)c2ccc(Cl)cc2)c1`?
RORg inh: 23.5%; VP16 counter: 0.8%; PLK1 PBD block: 1.1%; Sfp inh: 13.5%

How did O=C(CSC(=S)N1CCOCC1)Nc1nc(=O)c2ccccc2s1 do in these assays?
ALDH1A1 inh: 6.31µM*; RORg inh: 12.6µM*; VP16 counter: 10µM*; Sfp inh: 79.4µM*

Results for Cc1cc(-c2ccccc2)nc(N/N=C/c2ccccc2)n1 ?
RORg inh: 14.1µM*; VP16 counter: inconclusive; PLK1 PBD block: -11.8%; Sfp inh: 19.5%

What do the screens show for `O=C(NC(=S)Nc1cc([N+](=O)[O-])ccc1Cl)c1ccccc1`?
ALDH1A1 inh: 8.91µM*; RORg inh: -32.8%; VP16 counter: inconclusive; PLK1 PBD block: -19.9%; Sfp inh: 56.2µM*

What do the screens show for `CCOC(=O)c1c(C)[nH]c(C(=O)C(C)Cl)c1C` (stereo not given)?
ALDH1A1 inh: 22.4µM*; RORg inh: -30.3%; VP16 counter: -19.2%; PLK1 PBD block: -23.6%; Sfp inh: 11.6%

Results for CCOC(=O)c1ccc(NC(=O)c2nc[nH]c2C(=O)NCCCCNC(=O)c2[nH]cnc2C(=O)Nc2ccc(C(=O)OCC)cc2)cc1 ?
PLK1 PBD block: -3.8%

Results for O=C(COC(=O)COc1ccc(Br)cc1)NC1CCS(=O)(=O)C1 (stereo not given) ?
PLK1 PBD block: -2.5%

How did COc1ncc2nc(-c3ccccc3)c(=O)n(CCC#N)c2n1 do in these assays?
ALDH1A1 inh: inconclusive; RORg inh: -10.3%; VP16 counter: -8.8%; Sfp inh: 2.8%

How did Cc1cc(O)cc(O)c1C=NCc1ccco1 do in these assays?
ALDH1A1 inh: 2.1%; RORg inh: inconclusive; VP16 counter: 5.62µM*; PLK1 PBD block: -6.3%; Sfp inh: inconclusive

Results for CC(C)c1c(C(=O)N/N=C/c2ccc(OCc3ccccc3)cc2)nnn1-c1nonc1N ?
RORg inh: -8.5%; VP16 counter: -2.8%; PLK1 PBD block: -11.3%; Sfp inh: 7.0%

How did Cc1cccc(C)c1N=C1NN=C(c2ccccc2F)CS1 do in these assays?
ALDH1A1 inh: -12.2%; RORg inh: 7.94µM*; VP16 counter: 10µM*; PLK1 PBD block: 0.7%; Sfp inh: -9.6%

How did CCOc1ccc(N(CC(=O)NCC2CCCO2)S(=O)(=O)c2ccc(SC)cc2)cc1 (stereo not given) do in these assays?
ALDH1A1 inh: 3.98µM*; RORg inh: -11.0%; VP16 counter: 7.9%; PLK1 PBD block: -23.3%; Sfp inh: -28.3%
